Screening data: PubChem BioAssay, National Center for Advancing Translational Sciences (NCATS)
Sampled rows, rich in hits. Any-hit rate of the full collection: about 10%.
HEK293 tox: cytotoxic compounds in HEK 293 cells; HEK 293 viability, ATP luminescence (CellTiter-Glo), 48-72 h; Potency, µM (highest dose often 115 µM), inactives show at the top dose activity change, negative = cytotoxicity, hits mostly inhibitors; 94,000 tested, 6.6% active; further: nearly all actives have a fitted effect of over 60% in size
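Luminescence from cellular ATP, measured with CellTiter-Glo, indicates HEK 293 viability. Cells plated at 250 cells/well are treated with compound for 48 or 72 hr at 37 degree Celsius before reagent addition.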
3T3 cytotox: cytotoxic compounds in NIH 3T3 cells; NIH 3T3 viability, CellTiter-Glo ATP luminescence, 48-72 h; Potency, µM (top dose mostly 96.7 µM), without a hit: at the highest dose activity change, negative = cytotoxicity, most hits filed as inhibitors; 94,000 tested, 4.3% active; AID 1345082; further: nearly all actives have a fitted effect of over 55% in size
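Mouse fibroblast NIH 3T3 cells, 400 per well, received compound via pintool and were incubated for 48 or 72 hr prior to CellTiter-Glo ATP luminescence measurement.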
GPT2 inh: inhibitors of human GPT2 alanine aminotransferase; Q8TD30; Recombinant GPT2, coupled pyruvate oxidase/HRP Amplex Red fluorescence; Potency, µM (doses to about 57.7 µM), inactives show at the top dose activity change, negative = inhibition, usual class: inhibitors; 100,000 tested, 0.25% active; AID 1671188; further: nearly all actives have a fitted effect of over 60% in size
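Recombinant GPT2 (10ng/uL) with 250uM a-KG and 2mM L-alanine, 30 min at room temperature, in HEPES pH 7.5 buffer. Pyruvate detected by pyruvate oxidase/HRP/Amplex Red fluorescence after 30 min in the dark; AOA (50uM) as positive control.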
FLuc inh: blocks purified firefly luciferase enzyme activity. Potency, µM (highest dose often 115 µM), usual class: inhibitors. purified P. pyralis luciferase, luminescence, biochemical. AID 1347043. 76,000 tested, 2.5% active; further: nearly all actives have a fitted effect of over 65% in size
Target sequence (P08659 whole entry, looked up): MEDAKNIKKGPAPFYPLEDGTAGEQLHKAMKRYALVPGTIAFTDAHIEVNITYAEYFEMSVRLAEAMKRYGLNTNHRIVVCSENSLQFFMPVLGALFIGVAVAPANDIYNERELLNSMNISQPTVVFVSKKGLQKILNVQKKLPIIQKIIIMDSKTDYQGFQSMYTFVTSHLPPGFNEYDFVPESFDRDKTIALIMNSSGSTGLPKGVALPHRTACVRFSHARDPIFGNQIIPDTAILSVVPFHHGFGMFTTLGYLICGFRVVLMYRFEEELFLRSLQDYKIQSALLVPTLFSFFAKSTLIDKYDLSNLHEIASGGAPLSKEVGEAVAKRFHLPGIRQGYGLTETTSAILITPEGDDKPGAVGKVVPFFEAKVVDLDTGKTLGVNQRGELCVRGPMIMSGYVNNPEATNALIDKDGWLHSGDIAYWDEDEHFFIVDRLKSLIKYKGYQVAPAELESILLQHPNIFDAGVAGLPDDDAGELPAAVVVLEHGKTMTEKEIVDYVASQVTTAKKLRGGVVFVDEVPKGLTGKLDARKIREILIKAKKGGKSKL
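Purified P. pyralis luciferase (10nM final) in 50mM Tris acetate pH 7.5, 10mM Mg acetate, 0.01% Tween-20, 0.05% BSA with 10uM D-luciferin and 10uM ATP. Compounds titrated qHTS. Luminescence imaged on CCD.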
hNpr1 antagonist: human Npr1 receptor antagonism; P16066; 76,000 tested, 1.6% active; Potency, µM (highest dose often 46.3 µM), without a hit: at the highest dose activity change, negative = inhibition, most hits filed as inhibitors; AID 1347048; HEK293 hNpr1 GloSensor cGMP, ANP-stimulated luminescence; calls by dose curve; further: nearly all actives have a fitted effect of over 60% in size
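Compound pre-incubated 30 min at room temperature on GloSensor-loaded HEK293 cells stably carrying hNpr1 and the pGS-40F cGMP biosensor. Stimulation uses hNppA at 0.1 nM final; luminescence is taken at baseline and 20 min post-agonist.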
The depositor's hits bear a star; i = inactive; ? = inconclusive; · = not tested or not shown; ! = a repeat was not active; [ ] = dose if it differs, or a comment. Unless noted, the call rests on the fitted dose curve; in most records, active means well fitted curve in the direction sought with a large enough effect; inconclusive means small, poorly fitted or top-dose-only effect, or another doubt; inactive means no such curve, though single readings can be large; an effect the other way counts as inactive or inconclusive. On the % scale 0 is the no-effect control and ±100 the full control effect; potency means the concentration at half of the fitted maximal effect.

SMILES | HEK293 tox | 3T3 cytotox | GPT2 inh | FLuc inh | hNpr1 antagonist
CC1=C[C@@H](CNCc2ccc(Cl)cc2)[C@H](C(C)C)C[C@H]1Cc1nnc(-c2cncn2C)o1 | 79µM* | 40µM* | i | i | -12%
CCCNC(=O)N1CCC(Cn2c(C)cnc2C2CC2)CC1 | -7% | i | i | i | 5%
Cc1ccc(-c2noc([C@@H]3C[C@@H](O)CN3Cc3ccc(S(C)(=O)=O)cc3)n2)cc1F | ? | ? | 1%[88.5 µM] | 71µM* | 2%[70.6 µM]
CC1=C[C@@H](CNC(=O)c2cccnc2)[C@H](C(C)C)C[C@H]1CC(=O)N1CCCC1 | -15%[172 µM] | -10%[138 µM] | -2%[88.5 µM] | 63µM* | -12%[70.6 µM]
COc1cc(CNC(=O)c2ccc3c(c2)NC(C)(CNc2ccccc2)CO3)cc(OC)c1 (stereo not given) | 35µM* | ? | 3% | i | 1%
Cc1ccc(NC(=O)N2CCC(CCNC(=O)c3ccccn3)CC2)cc1F | ? | ? | i | · | ·
CC(=O)N[C@H]1C[C@@H](Cc2cc(CN(C)c3ccccc3)on2)C1(C)C | 79µM* | -22%[174 µM] | -28%[88.5 µM] | i | -14%[70.6 µM]
CN(C)CC1(O)CCCN(Cc2ccc(Oc3ccc(Cl)cc3)cc2)C1 (stereo not given) | ? | 22µM* | 0% | i | -6%
CC(C)CCN1CCCC2(COc3ccccc3C(=O)N2)C1 (stereo not given) | ? | ? | i | i | 4%[70.6 µM]
COc1ccc(C(=O)NC2CCN(c3cc(-c4cccs4)[nH]n3)CC2)cc1 | ? | ? | -3% | 18µM* | 0%
Cc1noc(C)c1-c1cc2cc(C(C)C)oc2c(-c2ccc(CO)cc2)n1 | ? | ? | -23%[88.5 µM] | i | -7%[70.6 µM]
CNC(=O)CCn1ncc2cc(OCc3ccccc3-c3c(Cl)cccc3OC)ccc21 | ? | ? | 1% | i | 1%
O=C(c1ccco1)N1CCC(n2cc(-c3nc(-c4ccccc4)no3)nn2)C1 (stereo not given) | ? | ? | 1% | 35µM* | -27%
O=C(NC[C@H]1OC[C@@H](NC2CCC2)[C@@H]1O)N1CCOCC1 | i | -2%[138 µM] | i | i | 3%[70.6 µM]
Cc1ccc(NC(=O)CN2C(=O)NC3(CCCCC3)C2=O)c(C)c1 | -4% | -14% | -3% | i | 4%
Cc1ncsc1C(=O)N1CCC2(CC1)OC(=O)N(Cc1ccccc1F)C2(C)c1ccccc1 (stereo not given) | -29% | 10µM* | -25% | i | 2%
Cc1ccc(-c2cc3c(=O)n(CCNC(=O)Cc4ccccc4Cl)ccn3n2)c(C)c1 | -26% | -21% | i | 2.5µM* | -25%
Cn1ncc2c(C(=O)NCc3cccnc3)cc(-c3cccc(C(F)(F)F)c3)nc21 | 50µM* | ? | i | · | ·
O=C(Cn1cccc1-c1nc(-c2ccccc2)no1)NCCCc1ccccc1 | 45µM* | -3% | i | i | -17%
Cc1cc(C)n(CCC(=O)NCC2CCN(c3cc(-c4ccc(Cl)cc4)[nH]n3)CC2)n1 | 35µM* | 32µM* | ? | i | -20%
COc1ccccc1C(=O)N1CCC(N2C(=O)c3c(c(C)nn3-c3ccccc3)C2C2CC2)C1 (stereo not given) | 40µM* | ? | · | · | ·
COc1ccc(NC(=O)c2cc(-c3ccccc3C(F)(F)F)nc3c2cnn3C)cc1OC | 32µM* | ? | · | · | ·
O=c1c2nc(N3CCC(c4ccccc4)CC3)ccc2ncn1Cc1ccccn1 | ? | -28%[138 µM] | -1%[88.5 µM] | 63µM* | 5%[70.6 µM]
O=C(Cc1cccc(Cl)c1)NC1CCCN(c2ccc3nnc(-c4ccccc4)n3n2)C1 (stereo not given) | 35µM* | 35µM* | · | · | ·
CN(C)C[C@@H]1CN(S(C)(=O)=O)C[C@H]1NC(=O)c1ccccc1C(F)(F)F | -24% | -9% | -6% | i | 5%
SMILES | HEK293 tox | 3T3 cytotox | GPT2 inh | FLuc inh | hNpr1 antagonist
Cn1ccc(NC(=O)[C@@H]2C[C@H](c3ccc(F)cc3)N(Cc3ccccc3Cl)C2)n1 | 50µM* | ? | -16%[88.5 µM] | i | ?
COCc1nc(-c2ccc(OC3CN(C(=O)Cc4ccccc4)C3)cc2)no1 | ? | ? | -2% | i | -24%
COCCN1C(=O)[C@H]2CN(Cc3cc(F)ccc3F)C[C@H]2C1=O | -6% | -15% | i | i | -1%
Cc1nc2c(c(N3CCCC(COc4cccc(F)c4)C3)n1)CCNCC2 (stereo not given) | 22µM* | ? | 2%[11.5 µM] | i | -5%
Cc1ccc(C2Cn3cnc(C(=O)N4CCC(C(=O)NCc5ccc(F)cc5)CC4)c3CO2)cc1 (stereo not given) | 8% | i | i | 35µM* | -12%
COc1ccccc1-c1cccc(C(=O)N2CCC[C@H]2C(=O)NCc2cccnc2)c1 | -2% | 1% | -15% | · | ·
COc1ccc(-c2cc(-c3cnn(C)c3)cn3cncc23)cn1 | ? | ? | -22%[88.5 µM] | i | -13%[70.6 µM]
CCOCC1(C)COc2ccc(C(=O)NCc3cc(OC)cc(OC)c3)cc2N1 (stereo not given) | ? | -9%[138 µM] | -22%[88.5 µM] | i | -22%[70.6 µM]
CN1C(=O)c2cccn2CC1C(=O)NC1CC1 (stereo not given) | -12% | -5% | i | i | -6%
COCCc1noc(C2CNC2)n1 | 8.9µM* | 18µM* | i | i | -21%
COC(=O)c1cn([C@H]2CO[C@H]3[C@@H]2OC[C@H]3OC(=O)Nc2ccc(C(C)(C)C)cc2)nn1 | -9%[172 µM] | -1%[174 µM] | 0%[88.5 µM] | i | 2%[70.6 µM]
COC(=O)[C@@H]1Cc2ncn(C)c2CN1S(=O)(=O)c1ccc(Cl)cc1 | -3%[172 µM] | ? | 1%[88.5 µM] | i | -2%[70.6 µM]
Cc1ccc(C2NC(=O)N(CC(=O)Nc3cc(F)ccc3F)C3=C2C(=O)OC3)cc1 (stereo not given) | ? | -26% | i | i | -1%
COc1ccc(CN2CCOc3nc(-c4cccc(NC(C)=O)c4)ncc3C2=O)cc1 | 100µM* | ? | -1%[88.5 µM] | i | -20%[70.6 µM]
COCC(=O)N1CCn2c(nn(-c3ccc(C)cc3)c2=O)C1 | -3%[172 µM] | -27%[138 µM] | i | i | 9%[70.6 µM]
Cc1ccc2oc([C@H]3CCN(Cc4ccc(N(C)C)cc4)C3)nc2c1 | ? | ? | -22%[88.5 µM] | 45µM* | -20%[70.6 µM]
O=C(Nc1ccccc1F)N1CC(Oc2ccc(-c3nc(-c4ccccc4)no3)cc2)C1 | -11% | -1% | i | ? | -18%
Cc1noc(-c2ccc3c(c2)OCO3)c1C(=O)N1CCC(Cc2ccc(F)cc2)CC1 | 28µM* | 35µM* | -5% | i | ?
O=C(C[C@H]1NC(=O)c2ccccc2NC1=O)NC1CCN(Cc2ccc(F)cc2)CC1 | 5% | i | i | i | 2%
COc1ccccc1C(=O)N1CCC(N2C(=O)c3c(c(C)nn3-c3ccccc3)C2C)C1 (stereo not given) | 45µM* | ? | · | · | ·
